Consider 38 compounds from the supplement of paper PMC9925115.

SMILES strings stand for the structures. Where a name gives a salt, the structure may show the parent alone. ± gives the uncertainty stated by the source.

This experiment relates to FLX1. Description: cell viability z-score within plate (CellTiter-Glo), mean of 3 biological replicates; higher = higher viability relative to plate (less growth inhibition). Particulars: 2 µM; time (hr): 120. Here is the method: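 FLX1 fibrolamellar carcinoma cells (DNAJB1-PRKACA fusion), 600 cells/well in 384-well plates, treated with a Selleck kinase inhibitor library (L1200) at 2 uM for 5 days (120 hr); viability by CellTiter-Glo. A z-score was computed within each plate and averaged over three biological replicates.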
Consider `CNC(=O)c1cc(Oc2ccc(NC(=O)Nc3cc(C(C)(C)C)nn3-c3ccc4ncccc4c3)c(F)c2)ccn1` [Rebastinib (DCC-2036)], for which the “cell viability z-score within plate” value is 0.382 ± 0.34. For `Cc1cc(Nc2cc(CN3CCOCC3)c3nc(C)c(Cc4ccc(Cl)cc4F)n3n2)n[nH]1`, the “cell viability z-score within plate” value worked out at 0.049 ± 0.54. `Cn1cnc2c(F)c(Nc3ccc(Br)cc3Cl)c(C(=O)NOCCO)cc21` [Selumetinib (AZD6244)]: the “cell viability z-score within plate” value is -0.403 ± 0.49. In the case of `O=S(=O)(c1cccc2cnccc12)N1CCCNCC1` [Fasudil (HA-1077) HCl], the “cell viability z-score within plate” value turned out to be 0.511 ± 0.42. `Cn1cc(/C=C2\C(=O)Nc3cccnc32)c2ccccc21`: the “cell viability z-score within plate” value amounted to 0.84 ± 0.29.

As to `CN(C)C/C=C/C(=O)Nc1cc2c(Nc3ccc(F)c(Cl)c3)ncnc2cc1O[C@H]1CCOC1` [Afatinib (BIBW2992)], the “cell viability z-score within plate” value is -0.688 ± 0.67.

As to `CC(=O)Nc1cccc(-n2c(=O)n(C3CC3)c(=O)c3c(Nc4ccc(I)cc4F)n(C)c(=O)c(C)c32)c1`, the “cell viability z-score within plate” value was 0.929 ± 0.43. `CNC(=O)CN1CCC(Oc2cc3c(Nc4cccc(Cl)c4F)ncnc3cc2OC)CC1` [Sapitinib (AZD8931)]: the “cell viability z-score within plate” value is 0.472 ± 0.47. For the compound `Cc1csc(-c2nnc(Nc3ccc(Oc4ncccc4-c4ccnc(N)n4)cc3)c3ccccc23)c1`, the “cell viability z-score within plate” value was -0.507 ± 1.2. The result for `Nc1nc(N)c2nc(-c3cccc(O)c3)c(-c3cccc(O)c3)nc2n1` reads 0.649 ± 0.23; that for `CNc1nc(-c2ccc3c(N)n[nH]c3c2)cc(N2C[C@@H](C(=O)NC3CCCCC3)CC[C@H]2C)n1`, 0.0251 ± 0.54; that for `CN1CC[C@H](c2c(O)cc(O)c3c(=O)cc(-c4ccccc4Cl)oc23)[C@H](O)C1` [Flavopiridol (Alvocidib)], 0.251 ± 0.25. In the case of `CO[C@@H](C(=O)N1Cc2[nH]nc(NC(=O)c3ccc(N4CCN(C)CC4)cc3)c2C1)c1ccccc1`, the “cell viability z-score within plate” value amounted to 0.348 ± 0.073. `Nc1ncnc2c1c(-c1cnc3[nH]ccc3c1)nn2C1CCCC1`: the “cell viability z-score within plate” value is -0.241 ± 0.65.

Consider `CCC(=O)Nc1cccc(Oc2nc(Nc3ccc(N4CCN(C)CC4)cc3OC)ncc2Cl)c1`, for which the “cell viability z-score within plate” value came to 0.708 ± 0.11. With `COc1cc2ncnc(Nc3ccc(O)c(Br)c3)c2cc1OC`, the “cell viability z-score within plate” value turned out to be 0.753 ± 0.38. `COc1cccc2cc(-c3nc([C@H]4CC[C@H](C(=O)O)CC4)n4ncnc(N)c34)[nH]c12`: the “cell viability z-score within plate” value was found to be 0.362 ± 0.51. Consider `CO[C@H]1C[C@@H]2CC[C@@H](C)[C@@](O)(O2)C(=O)C(=O)N2CCCC[C@H]2C(=O)O[C@H]([C@H](C)C[C@@H]2CC[C@H](n3cnnn3)[C@H](OC)C2)CC(=O)[C@H](C)/C=C(\C)[C@@H](O)[C@@H](OC)C(=O)[C@H](C)C[C@H](C)/C=C/C=C/C=C/1C` [Zotarolimus(ABT-578)], for which the “cell viability z-score within plate” value came to 0.264 ± 0.45. The result for `O=C(c1ccc(/C=C/c2n[nH]c3ccccc23)cc1)N1CCNCC1` reads 0.449 ± 0.26; that for `C=CC(=O)Nc1cccc(Nc2nc(Nc3ccc(NC4CN(CCF)C4)cc3OC)ncc2C(F)(F)F)c1`, -0.00318 ± 1.3. `COc1ccc(COc2cc3oc(=O)c4cc(C(C)O)ccc4c3cc2OC)cc1` (stereo not drawn) [Palomid 529 (P529)]: the “cell viability z-score within plate” value stood at 0.0682 ± 0.42. Regarding `CN1CCN(c2ccc3nc(-c4c(N)c5c(F)cccc5[nH]c4=O)[nH]c3c2)CC1` [Dovitinib (TKI-258) Dilactic Acid], the “cell viability z-score within plate” value is 0.322 ± 0.38. The result for `FC(F)(F)c1ccc(/C=C/c2nc(COc3ccc(CCCCn4ccnn4)cc3)co2)cc1` [Mubritinib (TAK 165)] reads -0.952 ± 0.95. For the compound `CNC(=O)c1cc(Oc2ccc(NC(=O)Nc3ccc(Cl)c(C(F)(F)F)c3)c(F)c2)ccn1` [Regorafenib (BAY 73-4506)], the “cell viability z-score within plate” value turned out to be 2 ± 0.81. Turning to `CC(C)CCN1c2nc(Nc3cc(F)c(O)c(F)c3)ncc2N(C)C(=O)C1C` (stereo not drawn), the “cell viability z-score within plate” value was -0.812 ± 0.59.

For `N#Cc1ccc2[nH]c(O)c(-c3ccc(CN4CCOCC4)cn3)c2c1`, the “cell viability z-score within plate” value came out at 0.226 ± 0.62.

Regarding `COc1cc(Nc2ncc(F)c(Nc3ccc4c(n3)NC(=O)C(C)(C)O4)n2)cc(OC)c1OC`, the “cell viability z-score within plate” value came to 0.701 ± 0.4. As to `Cn1c(=O)c(F)c(Nc2ccc(I)cc2F)c2c(=O)n(C[C@@H](O)CO)cnc21`, the “cell viability z-score within plate” value stood at 1.04 ± 0.62. Consider `CC[C@@H]1C(=O)N(C)c2cnc(Nc3ccc(C(=O)N[C@H]4CC[C@H](N5CCN(CC6CC6)CC5)CC4)cc3OC)nc2N1C(C)C` [Volasertib (BI 6727)], for which the “cell viability z-score within plate” value was -0.186 ± 0.53. Regarding `N[C@@H]1CCCN(c2c(/C=C3\SC(=O)NC3=O)cccc2-c2ccccc2)C1`, the “cell viability z-score within plate” value is 0.166 ± 0.49. The result for `Cc1cc([C@@H](C)Nc2ccccc2C(=O)O)c2nc(N3CCOCC3)cc(=O)n2c1` reads -2.82 ± 2. The result for `Nc1cccc(-c2cc3c(Oc4cccc(O)c4)ncnc3[nH]2)c1` reads -0.5 ± 0.21; that for `C=CC(=O)Nc1cccc(Nc2nc(Nc3ccc(OCCOC)cc3)ncc2F)c1`, -0.411 ± 0.22. As to `CO[C@H]1C[C@@H]2CC[C@@H](C)[C@@](O)(O2)C(=O)C(=O)N2CCCC[C@H]2C(=O)O[C@H]([C@H](C)C[C@@H]2CC[C@@H](O)[C@H](OC)C2)CC(=O)[C@H](C)/C=C(\C)[C@@H](O)[C@@H](OC)C(=O)[C@H](C)C[C@H](C)/C=C/C=C/C=C/1C` [Rapamycin (Sirolimus)], the “cell viability z-score within plate” value amounted to 0.422 ± 0.17.

Consider `O=C1Nc2ccc(I)cc2/C1=C/c1cc(Br)c(O)c(Br)c1`, for which the “cell viability z-score within plate” value was 1.53 ± 0.35. Consider `C=CC(=O)Nc1cccc(Oc2nc(Nc3ccc(N4CCN(C)CC4)cc3OC)ncc2Cl)c1`, for which the “cell viability z-score within plate” value came out at 0.221 ± 0.37. Regarding `COc1ncc(-c2ccc3nccc(-c4ccnnc4)c3c2)cc1NS(=O)(=O)c1ccc(F)cc1F`, the “cell viability z-score within plate” value came out at 0.539 ± 0.32. As for `O=C(NCc1ccccc1)c1csc(Nc2ccncn2)n1` [Thiazovivin], the “cell viability z-score within plate” value was -0.686 ± 0.81.
